Only a selection was taken, and the strongest signals are over-represented in it overall.
Key:
Test in all cases: glycan array binding signal (z-score within array); higher = stronger binding
Conditions in all cases: glycan notation: IUPAC condensed, linker removed
[1] = target: GlcA(b1-3)GlcNAc
Outline: (§1)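 Glycan array data came from 3228 arrays in the Consortium for Functional Glycomics database, and only arrays with an available protein sequence were kept. Glycan names were put into IUPAC-condensed notation, and columns mapping to the same glycan were averaged. The binding signal is a within-array Z-score, averaged across arrays of one protein sequence run at different concentrations or buffers and across linkers. A negative Z-score can be read as non-binding.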

[2] = target: GlcNAc(a1-4)Gal(b1-4)GalNAc
Outline: as §1

[3] = target: GlcNAc(a1-4)Gal(b1-4)GlcNAc(b1-3)Gal(b1-4)GlcNAc(b1-3)Gal(b1-4)GlcNAc
Outline: as §1

[4] = target: GlcNAc(b1-3)Gal(b1-4)GlcNAc(b1-3)Gal(b1-4)GlcNAc(b1-2)Man(a1-3)[GlcNAc(b1-3)Gal(b1-4)GlcNAc(b1-3)Gal(b1-4)GlcNAc(b1-2)Man(a1-6)]Man(b1-4)GlcNAc(b1-4)GlcNAc
Outline: as §1

[5] = target: GlcNAc(b1-3)Gal(b1-4)GlcNAc(b1-3)Gal(b1-4)GlcNAc(b1-3)Gal(b1-4)GlcNAc(b1-2)Man(a1-3)[GlcNAc(b1-3)Gal(b1-4)GlcNAc(b1-3)Gal(b1-4)GlcNAc(b1-3)Gal(b1-4)GlcNAc(b1-2)Man(a1-6)]Man(b1-4)GlcNAc(b1-4)GlcNAc
Outline: as §1

[6] = target: GlcNAc(b1-3)Gal(b1-4)GlcNAc(b1-3)Gal(b1-4)GlcNAc(b1-3)Gal(b1-4)GlcNAc(b1-3)Gal(b1-4)GlcNAc(b1-2)Man(a1-3)[GlcNAc(b1-3)Gal(b1-4)GlcNAc(b1-3)Gal(b1-4)GlcNAc(b1-3)Gal(b1-4)GlcNAc(b1-3)Gal(b1-4)GlcNAc(b1-2)Man(a1-6)]Man(b1-4)GlcNAc(b1-4)[Fuc(a1-6)]GlcNAc
Outline: as §1

[7] = target: GlcNAc(b1-3)Gal(b1-4)GlcNAc(b1-3)Gal(b1-4)GlcNAc(b1-3)Gal(b1-4)GlcNAc(b1-3)Gal(b1-4)GlcNAc(b1-2)[GlcNAc(b1-3)Gal(b1-4)GlcNAc(b1-3)Gal(b1-4)GlcNAc(b1-3)Gal(b1-4)GlcNAc(b1-3)Gal(b1-4)GlcNAc(b1-6)]Man(a1-6)[GlcNAc(b1-3)Gal(b1-4)GlcNAc(b1-3)Gal(b1-4)GlcNAc(b1-3)Gal(b1-4)GlcNAc(b1-3)Gal(b1-4)GlcNAc(b1-2)Man(a1-3)]Man(b1-4)GlcNAc(b1-4)[Fuc(a1-6)]GlcNAc
Outline: as §1

[8] = target: GlcNAc(b1-3)Gal(b1-4)GlcNAc(b1-6)[Gal(b1-3)]GalNAc
Outline: as §1

[9] = target: GlcNAc(b1-4)GlcNAc
Outline: as §1

[10] = target: GlcNAc(b1-4)GlcNAc(b1-4)GlcNAc(b1-4)GlcNAc(b1-4)GlcNAc
Outline: as §1

[11] = target: Kdn(a2-6)Gal(b1-4)GlcNAc
Outline: as §1

[12] = target: Man(a1-6)Man
Outline: as §1

[13] = target: Neu5Ac(a2-3)Gal(b1-3)GlcNAc(b1-3)Gal(b1-4)GlcNAc
Outline: as §1

[14] = target: Neu5Ac(a2-3)Gal(b1-3)[Fuc(a1-4)]GlcNAc(b1-3)Gal(b1-3)[Fuc(a1-4)]GlcNAc
Outline: as §1

[15] = target: Neu5Ac(a2-3)Gal(b1-3)[GlcNAc(b1-6)]GalNAc
Outline: as §1

[16] = target: Neu5Ac(a2-3)Gal(b1-4)GlcNAc(b1-2)Man(a1-3)[GlcNAc(b1-4)][Neu5Ac(a2-3)Gal(b1-4)GlcNAc(b1-2)Man(a1-6)]Man(b1-4)GlcNAc(b1-4)GlcNAc
Outline: as §1

[17] = target: Neu5Ac(a2-3)[GalNAc(b1-4)]Gal(b1-4)GlcNAc
Outline: as §1

[18] = target: Neu5Ac(a2-6)Gal
Outline: as §1

[19] = target: Neu5Ac(a2-6)Gal(b1-4)GlcNAc(b1-2)Man
Outline: as §1

[20] = target: Neu5Ac(a2-6)Gal(b1-4)GlcNAc(b1-3)Gal(b1-4)GlcNAc(b1-3)Gal(b1-4)GlcNAc
Outline: as §1

[21] = target: Neu5Ac(a2-6)Gal(b1-4)GlcNAc(b1-3)Gal(b1-4)GlcNAc(b1-3)Gal(b1-4)GlcNAc(b1-2)Man(a1-3)[Neu5Ac(a2-6)Gal(b1-4)GlcNAc(b1-3)Gal(b1-4)GlcNAc(b1-3)Gal(b1-4)GlcNAc(b1-2)Man(a1-6)]GalNAc
Outline: as §1

[22] = target: Neu5Ac(a2-8)Neu5Ac(a2-3)Gal(b1-4)GlcNAc
Outline: as §1

[23] = target: Neu5Ac(a2-8)Neu5Ac(a2-3)[GalNAc(b1-4)]Gal(b1-4)Glc
Outline: as §1

[24] = target: Neu5Ac(a2-8)Neu5Ac(a2-8)Neu5Ac(a2-3)[Gal(b1-3)GalNAc(b1-4)]Gal(b1-4)Glc
Outline: as §1

[25] = target: Neu5Ac(a2-8)Neu5Gc(a2-3)Gal(b1-4)GlcNAc
Outline: as §1

[26] = target: Neu5Ac(b2-6)GalNAc
Outline: as §1

[27] = target: Neu5Gc(a2-3)Gal(b1-3)GlcNAc
Outline: as §1

[28] = target: Neu5Gc(a2-8)Neu5Gc(a2-3)Gal(b1-4)GlcNAc(b1-3)Gal(b1-4)GlcNAc
Outline: as §1

B1: PX9961C-bth-497-22-497 (Bacteroides thetaiotaomicron) (protein)
chain: DWLDLNTTSSVETGQAIVTLDDAQIALNGIYRLASGHSYYGDNYWYYGDCRAADVQARITKGDGKRVSPYYEYNVLASDNLNIVLPWNTVYKVIRQTNNLIQKIESGSIQSSDTKELNRIKSEALVMRGLSLFNLTRLFGMPYTNDKGASLGVPIETSPSDPTHKPSRSTVAQCYEQVVSDMSNALSGLRQETSNGYINYWAAQALLSRVYLNMGEYQKAYDAATDVIKNNGGRYQLYSYEEYPNVWGQDFQSESLFELYITLSEPSGGTGGEGAPMVYANEATVDWNNLILSEDFLNLLNEDPKDVRHCLTKESVIENNTGLPAAAMHEKVYLAKFPGKTGDDPKTNNICIIRLSEVYLNAAEAGLKKGTDIEEAQGYLNDIISRRTTDTSQQVSTETFTLDRILKERRKELVGEGEVFYDYLRNGLAIERKGSWHLETLKASNAQKIEATDLRIALPIPQSEIDANPNIQQNPR
glycan array binding signal (z-score) [1]: 0.671 | glycan array binding signal (z-score) [2]: -0.269 | glycan array binding signal (z-score) [3]: 0.15 | glycan array binding signal (z-score) [4]: 1.6 | glycan array binding signal (z-score) [5]: 0.098 | glycan array binding signal (z-score) [6]: 2.24 | glycan array binding signal (z-score) [7]: -0.034 | glycan array binding signal (z-score) [8]: 1.56 | glycan array binding signal (z-score) [9]: -0.2 | glycan array binding signal (z-score) [10]: -0.492 | glycan array binding signal (z-score) [11]: -0.057 | glycan array binding signal (z-score) [12]: -0.481 | glycan array binding signal (z-score) [13]: 0.993 | glycan array binding signal (z-score) [14]: 2.16 | glycan array binding signal (z-score) [15]: -0.029 | glycan array binding signal (z-score) [16]: -0.279 | glycan array binding signal (z-score) [17]: -0.469 | glycan array binding signal (z-score) [18]: 0.311 | glycan array binding signal (z-score) [19]: -0.411 | glycan array binding signal (z-score) [20]: -0.506 | glycan array binding signal (z-score) [21]: 0.689 | glycan array binding signal (z-score) [22]: -0.198 | glycan array binding signal (z-score) [23]: -0.361 | glycan array binding signal (z-score) [24]: -0.241 | glycan array binding signal (z-score) [25]: 13.7 | glycan array binding signal (z-score) [26]: -0.424 | glycan array binding signal (z-score) [27]: -0.496 | glycan array binding signal (z-score) [28]: 0.531
